High-throughput results: PubChem BioAssay, Johns Hopkins Ion Channel Center
KCNQ2 enhance: potentiators of rat KCNQ2 potassium channel. 310,000 tested, 0.54% active. B-score at 10 µM. O88943. CHO-K1 KCNQ2, FluxOR thallium flux fluorescence; active compounds read high;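 active = fluorescence ratio B-score at least 3 SD of library B-scores, with initial fluorescence B-score within 3 of them, cut at about 5.3 in these data; same plate scores as AID 2156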;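 note: B-score of peak minus minimum over baseline fluorescence ratio after K+ and Tl+ stimulus; positive B-score means potentiation of KCNQ2 with more thallium influx and brighter signal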
KCNQ2 block: KCNQ2 (rat) channel inhibition; O88943; CHO-K1 KCNQ2, FluxOR thallium flux, 20 min; active compounds read low; 310,000 tested, 1.1% active; B-score at 10 µM;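 active = fluorescence ratio B-score at most minus 3 library SDs, with starting brightness B-score within 2 library SDs, cut at about -5.5 in these data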
KCNQ2 block conf: confirmation of rat KCNQ2 potassium channel inhibitors. shares compounds with KCNQ2 block. KCNQ2-expressing cells, thallium flux, inhibition; active compounds read low. 1,000 tested, 57% active. AID 493025. activity change, negative = inhibition, % at 10 µM;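 note: 0% = vehicle wells and values are ratio percent relative to vehicle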
KCNQ1 spec: selectivity of KCNQ2 inhibitors against human KCNQ1. shares compounds with KCNQ2 block. KCNQ1-expressing cells, FluxOR thallium flux fluorescence; active compounds read low. activity change, negative = inhibition, % at 10 µM. 1,000 tested, 15% active;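 active = activity change at least 3 SD of negative controls below their mean in both duplicate wells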;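 note: CHO cells stably transfected with KCNQ1 and depolarized by potassium stimulus; peak minus minimum fluorescence over baseline after thallium addition; 0% = vehicle negative control and -100% = blank without thallium stimulus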
Target sequence (P51787 whole entry, looked up): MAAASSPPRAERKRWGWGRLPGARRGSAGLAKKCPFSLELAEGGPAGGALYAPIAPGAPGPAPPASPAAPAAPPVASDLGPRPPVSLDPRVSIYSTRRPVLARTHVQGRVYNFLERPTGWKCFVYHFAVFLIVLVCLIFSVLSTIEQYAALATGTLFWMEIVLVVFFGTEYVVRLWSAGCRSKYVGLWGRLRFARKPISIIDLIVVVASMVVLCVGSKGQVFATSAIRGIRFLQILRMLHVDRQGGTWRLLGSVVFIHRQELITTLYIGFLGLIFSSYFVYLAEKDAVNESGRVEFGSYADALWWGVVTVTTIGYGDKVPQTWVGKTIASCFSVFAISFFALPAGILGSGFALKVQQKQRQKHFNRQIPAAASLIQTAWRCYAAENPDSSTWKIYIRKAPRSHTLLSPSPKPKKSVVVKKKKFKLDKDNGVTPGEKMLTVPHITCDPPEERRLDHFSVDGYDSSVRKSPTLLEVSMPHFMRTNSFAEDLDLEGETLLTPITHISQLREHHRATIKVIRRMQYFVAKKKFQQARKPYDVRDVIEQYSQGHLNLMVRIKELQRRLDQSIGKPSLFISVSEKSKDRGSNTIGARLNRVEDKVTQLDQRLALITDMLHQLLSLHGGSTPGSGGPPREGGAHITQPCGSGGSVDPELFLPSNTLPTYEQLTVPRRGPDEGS
CHO Tl ctr: counter-screen for KCNQ2 inhibitors: effect in parental CHO cells | shares compounds with KCNQ2 block | thallium flux counter-screen; active compounds read low | activity change, % at 10 µM | 1,000 tested, 14% active;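 note: 0% = vehicle negative controls with stimulus buffer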
KCNQ2 patch conf: blocks rat KCNQ2 current in automated patch clamp. AID 588531. shares compounds with KCNQ2 block. 550 tested, 49% active. calls only at 10 µM. KCNQ2-expressing cells
* hit, by the source's call. An excerpt weighted towards active compounds, which were near 1.6% of everything screened. Unless noted, the rule behind the calls is not given here.

How did CCc1ccccc1NC(=O)/C(=C/c1ccco1)c1ccccc1 do in these assays?
KCNQ2 enhance: -7.7; KCNQ2 block: -7.7*; KCNQ2 block conf: -29%*; KCNQ1 spec: inactive; CHO Tl ctr: inactive; KCNQ2 patch conf: active

What do the screens show for `COc1ccc(CN(C)C(=O)C(Cc2ccccc2)NC(=O)c2ccccc2)c(OC)c1` (stereo not given)?
KCNQ2 enhance: -6.7; KCNQ2 block: -6.7*; KCNQ2 block conf: -33%*; KCNQ1 spec: inactive; CHO Tl ctr: inactive; KCNQ2 patch conf: active

What do the screens show for `Cc1noc(C)c1CSCC(=O)N1CCN(c2ccc(F)cc2)CC1`?
KCNQ2 block: inactive

Results for COCCCC1CCN(C(=O)c2cc(COc3cc(C)ccc3C)on2)CC1 ?
KCNQ2 block: inactive

Results for Cc1ccc(/C(N)=N/OC(=O)N2c3ccccc3Sc3ccccc32)cc1 ?
KCNQ2 enhance: -8.5; KCNQ2 block: -8.5*; KCNQ2 block conf: -26%*; KCNQ1 spec: inactive; CHO Tl ctr: inactive; KCNQ2 patch conf: active

Results for S=C(Nc1ccccc1)Nc1ccc(OCc2ccc(Cl)cc2Cl)cc1 ?
KCNQ2 block: inactive

How did CC(C)c1nc(CNC(=O)CCc2nnc(-c3ccsc3)o2)cs1 do in these assays?
KCNQ2 enhance: 1.4; KCNQ2 block: inactive

How did O=C(NNc1nc(N2CCOCC2)nc(N2CCOCC2)n1)Nc1ccc(Cl)cc1 do in these assays?
KCNQ2 block: inactive

How did CC(/C=N/Nc1nc(N2CCCCC2)nc(N2CCCCC2)n1)=C\c1ccccc1 do in these assays?
KCNQ2 enhance: -8.2; KCNQ2 block: -8.2*; KCNQ2 block conf: -34%*; KCNQ1 spec: -34%*; CHO Tl ctr: -26%*; KCNQ2 patch conf: inactive

Results for COc1ccc(S(=O)(=O)Nc2ccc(F)c(F)c2)cc1C(=O)N1CCOCC1 ?
KCNQ2 block: inactive

What do the screens show for `COc1ccc(/C=N/Nc2nc(C)cc(-c3ccccc3)n2)c(OC)c1`?
KCNQ2 enhance: 1.8; KCNQ2 block: inactive

How did CCOC(=O)c1sc(NC(=O)c2cc(-c3ccccc3C)nc3ccccc23)c(C#N)c1C do in these assays?
KCNQ2 enhance: -9; KCNQ2 block: -9*; KCNQ2 block conf: -40%*; KCNQ1 spec: -36%*; CHO Tl ctr: -26%*; KCNQ2 patch conf: inactive

How did CC(C)(C)C(=O)N(Cc1ccc(Cl)cc1)Cc1cccnc1 do in these assays?
KCNQ2 block: inactive

What do the screens show for `CCCn1c(SCC(=O)Nc2ccccc2Cl)n[nH]c1=O`?
KCNQ2 enhance: 0.73; KCNQ2 block: inactive

What do the screens show for `O/N=C/c1ccc(OCc2ccccc2)c(Br)c1`?
KCNQ2 block: inactive

Results for Cc1onc(-c2ccc(Cl)cc2)c1-c1ccnc(SCC(=O)Nc2cc(Cl)cc(Cl)c2)n1 ?
KCNQ2 block: inactive

Results for COc1cc(/C=C/c2ccc3cccc(OC)c3n2)c(O)c([N+](=O)[O-])c1 ?
KCNQ2 enhance: 0.63; KCNQ2 block: inactive

Results for COc1cccc(OC)c1OCc1cc(C2C3CCCC=C3C(C#N)=C(N)C2(C#N)C#N)c(C)cc1C (stereo not given) ?
KCNQ2 enhance: -11; KCNQ2 block: -11*; KCNQ2 block conf: inactive; KCNQ1 spec: inactive; CHO Tl ctr: inactive

Results for COc1ccc(C(=O)Nc2ccnn2C2CCN(CCC(C)c3ccc(C)o3)CC2)cc1 (stereo not given) ?
KCNQ2 enhance: 2.4; KCNQ2 block: inactive

Results for CSc1ccccc1C(=O)NC1CCSc2ccccc21 (stereo not given) ?
KCNQ2 block: inactive

How did O=C(NNc1c(F)c(F)cc(F)c1F)c1ccc(Cl)nc1 do in these assays?
KCNQ2 block: inactive

Results for O=C(COC(=O)Cc1c[nH]c2ccccc12)Nc1ccccc1 ?
KCNQ2 block: inactive

How did COc1ccc(NC(=O)COc2ccccc2C)cc1S(=O)(=O)N1CCCCC1 do in these assays?
KCNQ2 block: inactive

Results for Cn1c(C(=O)N2CCCCCC2)cc2c(=O)n(C)c3ccccc3c21 ?
KCNQ2 enhance: 0.64; KCNQ2 block: inactive

How did O=C(NC1CCCCC1)N(Cc1ccccc1)Cc1ccco1 do in these assays?
KCNQ2 enhance: -8.1; KCNQ2 block: -8.1*; KCNQ2 block conf: inactive; KCNQ1 spec: inactive; CHO Tl ctr: inactive

How did O=C1NC(=O)/C(=C\c2ccccc2OCc2ccccc2)S1 do in these assays?
KCNQ2 enhance: 0.21; KCNQ2 block: inactive

Results for N#CC(C#N)=C1C=CC=CN1/C(=C\c1ccccc1)C(=O)c1cccs1 ?
KCNQ2 enhance: -10; KCNQ2 block: -10*; KCNQ2 block conf: inactive; KCNQ1 spec: inactive; CHO Tl ctr: inactive

Results for Cc1ccc(C(c2nnnn2C2CCCCC2)N(C)C2CCCCC2)cc1 (stereo not given) ?
KCNQ2 enhance: -8.3; KCNQ2 block: -8.3*; KCNQ2 block conf: inactive; KCNQ1 spec: inactive; CHO Tl ctr: inactive

What do the screens show for `CC(=O)Nc1ccc(NC(=O)C(C)Oc2ccc(Cl)cc2Cl)cc1` (stereo not given)?
KCNQ2 enhance: 0.1; KCNQ2 block: inactive

What do the screens show for `O=C(Nc1ccc(-n2cc(Br)cn2)cc1)c1ccncc1`?
KCNQ2 block: inactive

How did CC(C)(C)N1CC(c2nc3ccccc3n2Cc2ccc(Cl)cc2)CC1=O (stereo not given) do in these assays?
KCNQ2 enhance: -7.1; KCNQ2 block: -7.1*; KCNQ2 block conf: -27%*; KCNQ1 spec: inactive; CHO Tl ctr: inactive; KCNQ2 patch conf: active

How did CN1/C(=C\C(=O)Nc2ccc(Cl)cc2)C(C)(C)c2ccccc21 do in these assays?
KCNQ2 enhance: -8.1; KCNQ2 block: -8.1*; KCNQ2 block conf: -27%*; KCNQ1 spec: inactive; CHO Tl ctr: inactive; KCNQ2 patch conf: inactive

How did CCOc1ccc(NS(=O)(=O)c2ccc(C(=O)N3CCCC(C)C3)cc2)cc1 (stereo not given) do in these assays?
KCNQ2 enhance: 1.5; KCNQ2 block: inactive

Results for Cc1ccccc1C(=O)N1CCN(S(=O)(=O)c2ccccc2)CC1 ?
KCNQ2 block: inactive

How did CCOC(=O)C1=NN(C(=O)Cc2ccccc2)C(O)(c2ccc(Cl)cc2)C1 (stereo not given) do in these assays?
KCNQ2 block: inactive

Results for COc1ccccc1C(C)NCC(=O)Nc1c(F)cccc1F (stereo not given) ?
KCNQ2 enhance: 0.99; KCNQ2 block: inactive

How did O=C(NCc1ccncc1)C(=O)Nc1nc(C23CC4CC(CC(C4)C2)C3)cs1 do in these assays?
KCNQ2 enhance: 0.15; KCNQ2 block: inactive

Results for CCOC(=O)c1cc2c(=O)n3ccccc3nc2n(Cc2ccco2)c1=NC(=O)c1ccccc1OCC ?
KCNQ2 block: inactive

How did O=C(/C=C\c1cccs1)N1CCN(Cc2ccc3c(c2)OCO3)CC1 do in these assays?
KCNQ2 enhance: 0.55; KCNQ2 block: inactive

Results for COc1ccc(-c2csc(NC(=S)NC(=O)c3cc4ccccc4o3)n2)cc1Br ?
KCNQ2 enhance: 2.8; KCNQ2 block: inactive
